Targets with a hit are over-represented here; the source holds about 8,800 in all. About 0.5% of all pairs of compound and target were hits.

Chain of UniProt Q8TD55 (Q8TD55 whole entry, looked up): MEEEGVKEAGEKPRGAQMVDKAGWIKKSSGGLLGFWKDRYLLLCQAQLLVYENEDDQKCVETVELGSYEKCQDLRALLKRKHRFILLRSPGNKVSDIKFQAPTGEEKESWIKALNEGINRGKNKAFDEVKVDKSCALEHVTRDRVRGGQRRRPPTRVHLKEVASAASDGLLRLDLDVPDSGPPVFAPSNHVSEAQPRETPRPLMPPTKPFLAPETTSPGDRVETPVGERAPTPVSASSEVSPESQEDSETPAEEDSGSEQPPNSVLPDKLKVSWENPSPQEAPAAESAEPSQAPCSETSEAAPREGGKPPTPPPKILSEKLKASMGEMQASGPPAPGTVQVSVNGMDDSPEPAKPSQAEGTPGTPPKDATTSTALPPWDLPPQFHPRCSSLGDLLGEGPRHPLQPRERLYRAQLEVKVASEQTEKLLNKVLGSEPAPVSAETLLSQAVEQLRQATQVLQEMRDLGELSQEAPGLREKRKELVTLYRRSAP
Chain of UniProt Q9UHV9 (Q9UHV9 whole entry, looked up): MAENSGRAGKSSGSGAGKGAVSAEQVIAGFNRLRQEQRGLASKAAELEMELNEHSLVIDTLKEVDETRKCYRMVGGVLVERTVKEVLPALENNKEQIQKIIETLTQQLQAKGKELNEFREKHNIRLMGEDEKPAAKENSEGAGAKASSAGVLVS
Chain of UniProt O95336 (O95336 whole entry, looked up): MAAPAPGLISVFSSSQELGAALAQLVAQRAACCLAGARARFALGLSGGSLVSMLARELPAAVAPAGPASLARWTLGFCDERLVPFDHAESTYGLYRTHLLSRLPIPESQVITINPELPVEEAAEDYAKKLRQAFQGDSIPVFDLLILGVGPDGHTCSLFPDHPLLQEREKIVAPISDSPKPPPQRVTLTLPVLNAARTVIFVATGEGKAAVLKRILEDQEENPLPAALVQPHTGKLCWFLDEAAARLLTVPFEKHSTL
Chain of UniProt Q9UMR5 (Q9UMR5 whole entry, looked up): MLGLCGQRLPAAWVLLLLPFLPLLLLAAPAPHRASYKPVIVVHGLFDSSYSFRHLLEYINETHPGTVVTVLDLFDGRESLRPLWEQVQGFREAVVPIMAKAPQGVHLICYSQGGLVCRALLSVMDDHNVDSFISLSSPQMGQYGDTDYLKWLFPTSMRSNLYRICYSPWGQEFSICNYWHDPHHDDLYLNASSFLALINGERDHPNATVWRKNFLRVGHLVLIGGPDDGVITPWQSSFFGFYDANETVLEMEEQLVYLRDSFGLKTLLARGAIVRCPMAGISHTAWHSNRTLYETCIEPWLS
Chain of UniProt Q9H939 (Q9H939 whole entry, looked up): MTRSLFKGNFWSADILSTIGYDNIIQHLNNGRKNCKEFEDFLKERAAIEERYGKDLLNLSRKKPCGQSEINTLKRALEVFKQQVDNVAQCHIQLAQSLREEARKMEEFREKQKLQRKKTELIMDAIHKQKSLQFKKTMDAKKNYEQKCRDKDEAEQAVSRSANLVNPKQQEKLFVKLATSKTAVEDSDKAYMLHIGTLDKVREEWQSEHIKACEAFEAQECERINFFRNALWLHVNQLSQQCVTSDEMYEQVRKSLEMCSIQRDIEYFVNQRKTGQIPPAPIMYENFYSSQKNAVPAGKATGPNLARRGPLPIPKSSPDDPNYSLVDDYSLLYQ
Chain of UniProt Q86UU1 (Q86UU1 whole entry, looked up): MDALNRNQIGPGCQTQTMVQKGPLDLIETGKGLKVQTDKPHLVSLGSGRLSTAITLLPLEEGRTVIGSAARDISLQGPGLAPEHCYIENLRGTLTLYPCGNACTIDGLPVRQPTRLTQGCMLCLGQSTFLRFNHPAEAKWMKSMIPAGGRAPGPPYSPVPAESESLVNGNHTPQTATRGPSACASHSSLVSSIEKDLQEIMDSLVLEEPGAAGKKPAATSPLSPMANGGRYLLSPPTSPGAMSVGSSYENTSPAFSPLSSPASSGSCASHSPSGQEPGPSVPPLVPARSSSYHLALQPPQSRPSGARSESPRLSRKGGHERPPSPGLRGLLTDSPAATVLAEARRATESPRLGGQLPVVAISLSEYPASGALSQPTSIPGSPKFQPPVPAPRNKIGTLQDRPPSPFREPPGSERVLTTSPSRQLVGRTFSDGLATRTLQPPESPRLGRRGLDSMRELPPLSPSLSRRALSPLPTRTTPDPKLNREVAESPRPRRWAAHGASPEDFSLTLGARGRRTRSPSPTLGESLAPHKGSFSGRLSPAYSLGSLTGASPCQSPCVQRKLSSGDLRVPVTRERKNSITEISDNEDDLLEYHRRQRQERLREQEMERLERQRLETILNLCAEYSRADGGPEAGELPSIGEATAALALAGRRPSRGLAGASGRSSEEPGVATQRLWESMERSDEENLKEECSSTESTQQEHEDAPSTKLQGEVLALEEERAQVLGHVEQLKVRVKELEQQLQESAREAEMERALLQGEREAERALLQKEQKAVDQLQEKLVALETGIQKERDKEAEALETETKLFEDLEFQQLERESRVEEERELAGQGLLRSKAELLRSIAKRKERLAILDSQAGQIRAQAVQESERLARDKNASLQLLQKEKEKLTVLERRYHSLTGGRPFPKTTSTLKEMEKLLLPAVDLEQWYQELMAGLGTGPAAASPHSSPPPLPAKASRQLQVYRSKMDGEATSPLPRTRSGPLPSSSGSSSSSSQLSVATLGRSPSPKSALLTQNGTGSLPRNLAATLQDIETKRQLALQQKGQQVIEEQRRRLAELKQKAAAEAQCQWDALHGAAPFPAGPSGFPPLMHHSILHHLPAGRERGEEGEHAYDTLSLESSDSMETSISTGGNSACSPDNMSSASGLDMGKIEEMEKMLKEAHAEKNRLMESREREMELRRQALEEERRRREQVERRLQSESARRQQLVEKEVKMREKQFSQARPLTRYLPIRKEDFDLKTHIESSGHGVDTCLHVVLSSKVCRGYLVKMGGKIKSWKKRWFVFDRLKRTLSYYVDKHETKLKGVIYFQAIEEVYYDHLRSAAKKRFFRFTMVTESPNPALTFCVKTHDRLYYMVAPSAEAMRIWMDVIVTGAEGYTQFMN
Chain of UniProt Q05397 (Q05397 whole entry, looked up): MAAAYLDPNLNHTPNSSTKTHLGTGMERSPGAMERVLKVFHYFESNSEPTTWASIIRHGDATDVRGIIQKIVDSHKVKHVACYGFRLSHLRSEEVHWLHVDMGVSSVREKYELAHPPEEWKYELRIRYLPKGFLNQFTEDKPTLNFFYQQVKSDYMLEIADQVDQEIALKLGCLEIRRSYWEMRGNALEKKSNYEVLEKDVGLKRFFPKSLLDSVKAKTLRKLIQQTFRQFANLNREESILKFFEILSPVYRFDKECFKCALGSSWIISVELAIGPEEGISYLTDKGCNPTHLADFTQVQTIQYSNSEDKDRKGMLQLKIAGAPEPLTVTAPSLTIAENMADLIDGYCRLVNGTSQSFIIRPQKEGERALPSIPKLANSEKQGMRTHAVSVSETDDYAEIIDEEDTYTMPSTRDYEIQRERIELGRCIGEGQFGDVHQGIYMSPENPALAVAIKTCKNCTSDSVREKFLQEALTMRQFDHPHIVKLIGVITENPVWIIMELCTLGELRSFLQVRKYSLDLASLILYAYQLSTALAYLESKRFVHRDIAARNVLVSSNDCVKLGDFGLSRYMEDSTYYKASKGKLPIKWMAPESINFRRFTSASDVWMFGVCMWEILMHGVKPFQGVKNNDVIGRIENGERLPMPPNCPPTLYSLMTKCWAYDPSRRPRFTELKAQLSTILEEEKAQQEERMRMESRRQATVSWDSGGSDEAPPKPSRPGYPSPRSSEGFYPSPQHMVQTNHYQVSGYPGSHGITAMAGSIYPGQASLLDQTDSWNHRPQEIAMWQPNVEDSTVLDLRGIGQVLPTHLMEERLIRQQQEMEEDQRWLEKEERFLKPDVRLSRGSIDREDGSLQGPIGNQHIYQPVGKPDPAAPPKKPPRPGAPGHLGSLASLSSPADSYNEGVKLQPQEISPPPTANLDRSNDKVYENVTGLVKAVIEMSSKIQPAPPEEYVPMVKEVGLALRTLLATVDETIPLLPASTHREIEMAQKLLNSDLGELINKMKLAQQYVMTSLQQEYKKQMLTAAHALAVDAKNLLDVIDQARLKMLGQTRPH
Chain of UniProt Q9UBF8 (Q9UBF8 whole entry, looked up): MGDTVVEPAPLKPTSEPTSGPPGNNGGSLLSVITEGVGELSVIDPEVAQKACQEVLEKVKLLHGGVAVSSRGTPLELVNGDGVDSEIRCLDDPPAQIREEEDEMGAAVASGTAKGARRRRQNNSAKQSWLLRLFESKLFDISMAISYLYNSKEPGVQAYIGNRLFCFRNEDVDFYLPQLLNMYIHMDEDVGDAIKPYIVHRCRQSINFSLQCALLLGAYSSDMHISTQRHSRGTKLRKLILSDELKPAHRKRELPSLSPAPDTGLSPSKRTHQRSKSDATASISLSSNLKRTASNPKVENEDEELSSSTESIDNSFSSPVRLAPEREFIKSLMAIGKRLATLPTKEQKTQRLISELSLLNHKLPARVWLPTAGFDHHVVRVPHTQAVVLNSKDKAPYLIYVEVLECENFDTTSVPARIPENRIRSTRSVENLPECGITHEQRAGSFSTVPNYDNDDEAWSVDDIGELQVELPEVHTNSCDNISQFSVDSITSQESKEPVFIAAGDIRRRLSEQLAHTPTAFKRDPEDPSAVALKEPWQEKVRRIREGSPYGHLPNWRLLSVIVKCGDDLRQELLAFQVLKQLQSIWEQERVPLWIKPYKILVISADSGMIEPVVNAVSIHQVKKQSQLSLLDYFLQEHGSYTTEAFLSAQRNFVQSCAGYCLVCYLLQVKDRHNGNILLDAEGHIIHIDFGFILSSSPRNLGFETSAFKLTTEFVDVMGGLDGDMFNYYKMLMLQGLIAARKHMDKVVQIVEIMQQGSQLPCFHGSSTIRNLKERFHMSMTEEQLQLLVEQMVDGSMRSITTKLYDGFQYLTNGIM
Chain of UniProt Q03393 (Q03393 whole entry, looked up): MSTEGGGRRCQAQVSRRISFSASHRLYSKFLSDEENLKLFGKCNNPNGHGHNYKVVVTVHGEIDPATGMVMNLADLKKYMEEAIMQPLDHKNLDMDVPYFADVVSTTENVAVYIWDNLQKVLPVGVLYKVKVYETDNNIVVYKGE

Compound in the first experiment: CC(C)(C)Cn1c(N)nc2ccc(-c3[nH]c(C(C)(C)C)nc3-c3ccc(F)cc3)nc21 [ralimetinib]
As to the kind of experiment: log2 fold change, soluble protein after heating vs DMSO (PISA); higher = thermal stabilisation; K562 lysate, 10 uM; active = over 0.2 and 3.5 SD of the protein, either way, in both replicates (recomputed). The method in brief: (§1)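 Dounce homogenisation of K562 pellets in PBS pH 7.4 with 1 mM MgCl2 produced a crude extract, used at 1 mg/mL protein. Exposure to 10 μM compound lasted 30 min, and aliquots were then heated for 3 min across 48°C-58°C, pooled and brought to 0.5% NP-40 at 4°C. The supernatant after 21,000xg for 90 min was quantified by TMTpro 16plex LC-MS/MS with channel sums equalised. Duplicate values are given as log-two fold change in thermal stability relative to solvent controls.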
As for PFDN2 (UniProt Q9UHV9), the log2 fold change is 0.08 (inactive).

PUM1 isoform 3 (UniProt Q14671): the log2 fold change was 0.003 (inactive).

Regarding POLR2G (UniProt P62487), the log2 fold change is 0.027 (inactive).

Turning to PRKCSH (UniProt K7ELL7), the log2 fold change was 0.049 (inactive).

As for PTK2 (UniProt Q05397), the log2 fold change was -0.002 (inactive).

As to PCIF1 (UniProt Q9H4Z3), the log2 fold change is 0.091 (inactive).

As to PIK3C3 (UniProt Q8NEB9), the log2 fold change was -0.023 (inactive).

As to PDIA4 (UniProt P13667), the log2 fold change is -0.016 (inactive).

Regarding PDCD4 (UniProt Q53EL6), the log2 fold change is 0.025 (inactive).

Regarding QKI (UniProt Q96PU8), the log2 fold change was -0.023 (inactive).

On to PTS (UniProt Q03393), for which the log2 fold change was 0.021 (inactive).

POMP (UniProt Q9Y244): the log2 fold change was -0.001 (inactive).

On to POLD3 (UniProt Q15054), for which the log2 fold change was -0.027 (inactive).

Take PI4KB (UniProt Q9UBF8): the log2 fold change is 0.021 (inactive).

In the case of PDE4DIP isoform 4 (UniProt Q5VU43), the log2 fold change is 0.02 (inactive).

PTPN6 isoform 4 (UniProt P29350): the log2 fold change was 0.045 (inactive).

For PGLS (UniProt O95336), the log2 fold change was 0.06 (inactive).

In the case of PFKFB2 (UniProt O60825), the log2 fold change is 0.035 (inactive).

Take PSTPIP2 (UniProt Q9H939): the log2 fold change is -0.024 (inactive).

PI4K2A (UniProt Q9BTU6): the log2 fold change was 0.002 (inactive).

Turning to PLEKHO2 (UniProt Q8TD55), the log2 fold change was -0.11 (inactive).

Take PLIN2 (UniProt Q99541): the log2 fold change was -0.014 (inactive).

Turning to PHLDB1 (UniProt Q86UU1), the log2 fold change is -0.094 (inactive).

PRKD3 (UniProt O94806): the log2 fold change was -0.164 (inactive).

With PTPN23 (UniProt Q9H3S7), the log2 fold change is 0.029 (inactive).

Turning to PI4KA (UniProt P42356), the log2 fold change is 0.011 (inactive).

With PUF60 isoform 2 (UniProt Q9UHX1), the log2 fold change was 0.045 (inactive).

As for PKP3 isoform 2 (UniProt Q9Y446), the log2 fold change was -0.028 (inactive).

For PCBP2 isoform 3 (UniProt Q15366), the log2 fold change is 0.021 (inactive).

Turning to PTPN1 (UniProt P18031), the log2 fold change was 0.018 (inactive).

Regarding PPP2R3C (UniProt Q969Q6), the log2 fold change is 0.109 (inactive).

Consider PPT2 isoform 3 (UniProt Q9UMR5), for which the log2 fold change is -0.001 (inactive).

On to PDCD6IP (UniProt Q8WUM4), for which the log2 fold change is -0.066 (inactive).

For the target PCBD2 (UniProt Q9H0N5), the log2 fold change is 0.051 (inactive).

As to PHKB isoform 3 (UniProt Q93100), the log2 fold change is 0.008 (inactive).

Take PFN1 (UniProt P07737): the log2 fold change is 0.009 (inactive).

Consider PIGO (UniProt Q8TEQ8), for which the log2 fold change is -0.039 (inactive).

With PYCR2 (UniProt Q96C36), the log2 fold change was -0.007 (inactive).

As for POGK (UniProt Q9P215), the log2 fold change was 0.04 (inactive).

Compound in a further experiment: CC(C)(O)CC(=O)NCCn1ccc2ncnc(Nc3ccc(Oc4cccc(C(F)(F)F)c4)c(Cl)c3)c21
The description is as above. In short, it runs like this:
as §1
As for PFDN2 (UniProt Q9UHV9), the log2 fold change was 0.08 (inactive).

Turning to PUM1 isoform 3 (UniProt Q14671), the log2 fold change is -0.031 (inactive).

POLR2G (UniProt P62487): the log2 fold change is -0.017 (inactive).

As for PRKCSH (UniProt K7ELL7), the log2 fold change was -0.051 (inactive).

For the target PTK2 (UniProt Q05397), the log2 fold change was 0.044 (inactive).

As for PCIF1 (UniProt Q9H4Z3), the log2 fold change was 0.017 (inactive).

In the case of PIK3C3 (UniProt Q8NEB9), the log2 fold change is -0.096 (inactive).

Turning to PDIA4 (UniProt P13667), the log2 fold change is 0.011 (inactive).

For the target PDCD4 (UniProt Q53EL6), the log2 fold change is -0.032 (inactive).

Consider QKI (UniProt Q96PU8), for which the log2 fold change is -0.027 (inactive).

Consider PTS (UniProt Q03393), for which the log2 fold change is -0.027 (inactive).

As for POMP (UniProt Q9Y244), the log2 fold change was -0.033 (inactive).

For the target POLD3 (UniProt Q15054), the log2 fold change is -0.004 (inactive).

Regarding PI4KB (UniProt Q9UBF8), the log2 fold change was -0.021 (inactive).

Regarding PDE4DIP isoform 4 (UniProt Q5VU43), the log2 fold change was -0.03 (inactive).

Take PTPN6 isoform 4 (UniProt P29350): the log2 fold change was -0.026 (inactive).

For PGLS (UniProt O95336), the log2 fold change was 0.008 (inactive).

PFKFB2 (UniProt O60825): the log2 fold change is -0.017 (inactive).

For the target PSTPIP2 (UniProt Q9H939), the log2 fold change is 0.012 (inactive).

PI4K2A (UniProt Q9BTU6): the log2 fold change is -0.037 (inactive).

Consider PLEKHO2 (UniProt Q8TD55), for which the log2 fold change was 0.108 (inactive).

With PLIN2 (UniProt Q99541), the log2 fold change was -0.022 (inactive).

For the target PHLDB1 (UniProt Q86UU1), the log2 fold change was 0.096 (inactive).

Regarding PRKD3 (UniProt O94806), the log2 fold change is -0.052 (inactive).

For the target PTPN23 (UniProt Q9H3S7), the log2 fold change is 0.007 (inactive).

Regarding PI4KA (UniProt P42356), the log2 fold change is -0.073 (inactive).

On to PUF60 isoform 2 (UniProt Q9UHX1), for which the log2 fold change is 0.004 (inactive).

In the case of PKP3 isoform 2 (UniProt Q9Y446), the log2 fold change was 0.009 (inactive).

PCBP2 isoform 3 (UniProt Q15366): the log2 fold change was 0.022 (inactive).

On to PTPN1 (UniProt P18031), for which the log2 fold change is 0.024 (inactive).

On to PPP2R3C (UniProt Q969Q6), for which the log2 fold change was 0.036 (inactive).

Consider PPT2 isoform 3 (UniProt Q9UMR5), for which the log2 fold change was -0.022 (inactive).

Regarding PDCD6IP (UniProt Q8WUM4), the log2 fold change was -0.004 (inactive).

With PCBD2 (UniProt Q9H0N5), the log2 fold change is -0.08 (inactive).

Take PHKB isoform 3 (UniProt Q93100): the log2 fold change was -0.052 (inactive).

Take PFN1 (UniProt P07737): the log2 fold change is 0.013 (inactive).

Turning to PIGO (UniProt Q8TEQ8), the log2 fold change is -0.013 (inactive).

With PYCR2 (UniProt Q96C36), the log2 fold change was -0.032 (inactive).

Turning to POGK (UniProt Q9P215), the log2 fold change was -0.026 (inactive).
